# Out of some 190,000 compounds screened, about 1,300 (0.68%) were called active. No stated cut-off is given here; in the data, active means inhibition above about 50%; inactive means the rest. The sample as a whole holds a higher share of actives than the screen did.
# Target: Mannose-6-phosphate isomerase (Homo sapiens) (UniProt P34949)
# Assay: human PMI inhibitors, high substrate, primary screen, biochemical, fluorescence intensity, high mannose 6-phosphate (AID 1220)
# Settings: recombinant PMI enzyme, coupled fluorescence intensity; at 20 µM; stronger effect = higher value
# Sequence of Mannose-6-phosphate isomerase (Homo sapiens) (P34949 whole entry, looked up): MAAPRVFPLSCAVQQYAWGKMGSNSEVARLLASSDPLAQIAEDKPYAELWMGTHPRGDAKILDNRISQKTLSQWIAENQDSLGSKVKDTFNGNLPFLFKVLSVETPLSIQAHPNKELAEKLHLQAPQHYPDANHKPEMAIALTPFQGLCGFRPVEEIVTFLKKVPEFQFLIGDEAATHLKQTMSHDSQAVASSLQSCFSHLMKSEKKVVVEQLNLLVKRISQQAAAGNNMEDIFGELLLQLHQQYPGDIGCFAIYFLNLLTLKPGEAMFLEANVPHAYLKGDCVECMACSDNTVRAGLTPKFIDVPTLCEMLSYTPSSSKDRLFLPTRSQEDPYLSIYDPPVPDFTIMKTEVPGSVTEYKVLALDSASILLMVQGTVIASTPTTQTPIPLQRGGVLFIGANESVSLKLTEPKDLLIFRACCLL
row,SMILES,inhibition
1,CCOC(=O)c1nn(-c2ccc(C)cc2)cc1O,1.2% (inactive)
2,Cc1nc(C#N)c(N/N=C/c2cccc(Cl)c2)o1,12.6% (inactive)
3,O=C(O)/C=C/C(=O)N1CCN(c2ccccc2F)CC1,2.7% (inactive)
4,CN(C=[N+](C)C)c1cccc2c1C(=O)c1ccccc1C2=O,39.3% (inactive)
5,CCNCc1ccc(OCc2ccccc2F)c(OC)c1,-4.4% (inactive)
6,CN1C(=O)CC(C(=O)O)SC1=Nc1ccc(F)cc1 (stereo not given),-4.1% (inactive)
7,Cc1ccc2nc(/C(C#N)=C\c3ccc(N4CCOCC4)o3)[nH]c2c1,59.9% (active)
8,Cc1ccc2[nH]c(=O)c(CN(Cc3ccccc3Cl)C(=O)N3CCOCC3)cc2c1,8.8% (inactive)
9,COc1cccc2c(=O)c(C/C=C(/C)Cl)c(C)[nH]c12,4.6% (inactive)
10,CN1/C(=C\C(=O)c2ccco2)c2ccccc2CC1(C)C,-4.8% (inactive)
11,S=C(NCCc1ccccc1)Nc1ccc(Nc2ccccc2)cc1,0% (inactive)
12,Cc1ccc2sc(N(CCCN(C)C)C(=O)c3ccc(Br)s3)nc2c1C,-10.3% (inactive)
13,Cc1ccc2ncccc2c1[N+](=O)[O-],9.7% (inactive)
14,CCN(CC)P(=O)(Nc1ccc(C)cc1Br)c1ccc(N(C)C)cc1NC(=O)c1ccco1 (stereo not given),53% (active)
15,Cc1nnc(SCC(=O)NC2CCCCC2)n(N)c1=O,-2.5% (inactive)
16,COc1ccc(NC(=S)Nc2ccc3nsnc3c2)cc1,47% (inactive)
17,CCN(CC)c1ccc(N=Cc2ccc([N+](=O)[O-])o2)cc1,59.7% (active)
18,CCOc1cc(NC(=S)NCCOC)c(OCC)cc1NC(=O)c1ccco1,22.6% (inactive)
19,CCOC(=O)CCC(NC(=O)CCCCCCCCC(=O)NC(CCC(=O)OCC)C(=O)OCC)C(=O)OCC (stereo not given),6.1% (inactive)
20,O=C(O)Cc1ccc(NC(=O)c2cnccn2)cc1,-9.7% (inactive)
21,COc1ccccc1-c1nc2ccccc2nc1-c1ccccc1OC,2.8% (inactive)
22,CC(=O)N1C(=O)c2cccc3cccc(c23)C(=O)N1C(C)=O,7.9% (inactive)
23,CC(C)CC1NC(=O)N(CC(=O)N2CCCc3ccccc32)C1=O (stereo not given),-5.9% (inactive)
24,COCCNc1c(-c2ccc(OC)cc2)nc2ccc(Cl)cn12,-8.6% (inactive)
25,COC1=C(Nc2ccc(C)cc2)C(=O)c2ccccc2C1=O,-3.1% (inactive)

row,SMILES,inhibition
1,COCCNC(=O)c1c(N)n(-c2ccccc2)c2nc3ccccc3nc12,55.1% (active)
2,CCOC(=O)c1sc(-c2ccc(OC)cc2)cc1NC(C)=O,-4.9% (inactive)
3,Cc1ccc(C(=O)N/C(=C/c2ccccc2)C(=O)NCC2CCCO2)cc1 (stereo not given),-4.3% (inactive)
4,Cc1ccc(C(=O)NNC(=O)c2cccc(S(=O)(=O)N3CCN(c4ccccc4)CC3)c2)cc1,5.6% (inactive)
5,CC(C)NS(=O)(=O)c1ccc(NC(=S)NC(=O)c2cccc([N+](=O)[O-])c2)cc1,-2.9% (inactive)
6,COC(=O)COc1ccc(S(=O)(=O)N2CCN(c3ccccc3)CC2)cc1,-8.3% (inactive)
7,COc1ccc(C2C3C(=O)N(Cc4ccccc4)C(=O)C3ON2c2ccccc2)c(OC)c1OC (stereo not given),15% (inactive)
8,COc1ccc(C(=O)NC(C)c2nnc(SCC(=O)Nc3nc4ccccc4s3)n2C)cc1 (stereo not given),4.8% (inactive)
9,O=C(Sc1cccc2cccnc12)c1ccc(F)cc1,11.3% (inactive)
10,Nc1nc(SCc2c(Cl)cccc2Cl)n[nH]1,-8.6% (inactive)
11,COc1cc(NC(=O)CSc2nc(C)c(C)c(C)n2)c(C)cc1[N+](=O)[O-],-6.6% (inactive)
12,COc1cccc(/C=N/N2CCOCC2)c1O,3.6% (inactive)
13,O=[N+]([O-])c1ccc2cn(-c3ccccc3)nc2c1,-4.3% (inactive)
14,CC(=O)C1=C(C)OC(N)=C(C#N)C1c1cccnc1 (stereo not given),42.6% (inactive)
15,CC(C)(C)NCC(=O)N/N=C/c1ccc(OCc2ccccc2)cc1,-4.4% (inactive)
16,Cc1ccc(OCC(=O)c2cc(C)n(C)c2C)c([N+](=O)[O-])n1,42.3% (inactive)
17,Cc1cccc(C)c1NC(=O)CSc1nnc(-c2cccnc2)o1,5.5% (inactive)
18,CN(C)c1nc(Oc2ccc(=O)[nH]n2)nc(N2CCCCC2)n1,-0.1% (inactive)
19,CCCNCC1C(Oc2ccc(Cl)cc2)C(=O)N1c1ccccc1C (stereo not given),-6% (inactive)
20,COc1ccc2nc(N=Nc3c(O)ccc4ccccc34)sc2c1,24.5% (inactive)
21,CCn1c2ccccc2c2cc(NC(=O)N3CCOCC3)ccc21,20% (inactive)
22,Cc1cc(N)ccc1NC(=O)c1ccccc1,12.9% (inactive)
23,CCC(=O)Nc1c(C#N)c2nc3ccccc3nc2n1C1CCCCC1,17.4% (inactive)
24,Cc1cc(O)cc(O)c1C(=O)Cc1ccccc1,-2.6% (inactive)
25,O=C(c1ccccc1F)c1cc2c(cc1[N+](=O)[O-])OCCO2,51.7% (active)

row,SMILES,inhibition
1,COc1ccc(N2CC(NC(=O)NC(C)(C)C)CC2=O)cc1 (stereo not given),53.9% (active)
2,COc1ccc(C2C(C#N)=C(N)Oc3cc(C)n(CCN4CCOCC4)c(=O)c32)cc1OC (stereo not given),-0.4% (inactive)
3,COC(=O)/C(=C1/Oc2ccc(C)cc2S1)C(F)(F)F,1.2% (inactive)
4,COc1ccc(NC(=O)c2ccco2)cc1NC(=O)c1ccco1,4.5% (inactive)
5,Cc1ccc(OCCOCCn2cnc3ccccc3c2=O)c([N+](=O)[O-])c1,52.1% (active)
6,O=C(CCN1C(=O)C2C3C=CC(C3)C2C1=O)Nc1ccccc1 (stereo not given),-8.2% (inactive)
7,Oc1c(CN2CCc3ccccc3C2)cc(Cl)c2cccnc12,48.3% (inactive)
8,COc1ccc(N)c2c1OCCC2=O,59.8% (active)
9,CCCCn1c(NC(=O)c2ccccc2)c(C#N)c2nc3ccccc3nc21,54.7% (active)
10,Cc1ccc([C@H]2C(C#N)=C(N)Oc3cc(C)oc(=O)c32)o1,-11.4% (inactive)
11,COc1ccccc1-c1nc2ccccc2nc1-c1ccccc1,12.5% (inactive)
12,CCC(=O)N1c2ccccc2NC2=C(C(=O)CCC2)C1c1ccc(N(C)C)cc1 (stereo not given),16.3% (inactive)
13,COc1ccc2nc(SCC(C)=O)c(C#N)cc2c1,-92.4% (inactive)
14,CCn1c(=O)cc(SCC(=O)N2CCN(C)CC2)c2ccccc21,-10.8% (inactive)
15,Oc1c(Br)cc2oc3c(c2c1CNCc1ccccc1)CCCC3,2.3% (inactive)
16,O=C(CCCn1c(=O)oc2ccccc21)NC1CCCCCC1,-6.9% (inactive)
17,CC(=O)N(C)C1=C(O)c2ccccc2C(=O)C1=O,19.6% (inactive)
18,CNc1nc2[nH]c(=O)c3c(c2s1)OC(N)=C(C#N)C3c1ccccc1 (stereo not given),52% (active)
19,CCN1/C(=C/c2ccc3cc(C)ccc3[n+]2CC)Sc2ccccc21,-14.4% (inactive)
20,COc1ccc(CC(=O)Nc2ccccc2N2CCOCC2)cc1OC,-2.2% (inactive)
21,O=C(O)CCCN1C(=O)/C(=C\c2ccco2)SC1=S,60.3% (active)
22,COc1ccccc1NC(=O)NCC(c1ccco1)N1CCCCC1 (stereo not given),0.2% (inactive)
23,CC(NS(=O)(=O)c1ccc(Br)cc1)C(c1cccs1)N1CCOCC1 (stereo not given),10.2% (inactive)
24,O=C(Cc1ccc(F)cc1)N/N=C/c1ccccn1,16.5% (inactive)
25,Cc1ccc(C=Nc2cccnc2N)cc1,63.2% (active)

row,SMILES,inhibition
1,O=C(CNC(=O)/C(=C\c1ccc(F)cc1)NC(=O)c1ccccc1)OCc1ccccc1,0.8% (inactive)
2,COc1ccc(NC(=S)Nc2ccc3nc(C)c(C)nc3c2)cc1,54.2% (active)
3,CNCC(C)COc1ccccc1OCc1ccccc1 (stereo not given),-5.2% (inactive)
4,O=C(NC1CCCCC1)c1ccc(NS(=O)(=O)c2cccc3cccnc23)cc1,-3.4% (inactive)
5,O=C(CCn1c(=O)sc2ccccc21)NCc1cccs1,-0.4% (inactive)
6,O=C(COC(=O)COc1cccc(Br)c1)Nc1c(Cl)cccc1Cl,4.6% (inactive)
7,Fc1ccc2nc(C3CCCCN3Cc3nc(CC4CC4)no3)[nH]c2c1 (stereo not given),53.6% (active)
8,CCN(CC)C(=O)NC1CC2CCCC(C1)N2Cc1ccccc1 (stereo not given),-8.6% (inactive)
9,COCCN1CC(=O)N(c2cccc(C)c2C)C(c2ccc(Cl)cc2)C1=O (stereo not given),-1.2% (inactive)
10,O=C(CCCC(=O)N1CCc2ccccc21)N1CCc2ccccc21,-6.6% (inactive)
11,O=C(N/N=C\c1ccc(-c2ccccc2[N+](=O)[O-])o1)C1COc2ccccc2O1 (stereo not given),55.3% (active)
12,Cc1c(Cl)cccc1Nc1nc(N)nc(CSCCO)n1,-1.1% (inactive)
13,O=C(Nc1ccc(Cl)cn1)c1ccc(-c2cc(Cl)ccc2Cl)o1,-2.7% (inactive)
14,O=C(Nc1ccccc1)C1=C[C@H](c2csc3ccccc23)C[C@H](OCCCCO)O1,12.8% (inactive)
15,CCN(CC)c1ccc(N=Cc2c(C)[nH]c3ccccc23)cc1,69.7% (active)
16,CCC(=O)Nc1ccc(Cl)c(NC(=O)c2ccc(Br)o2)c1,1.8% (inactive)
17,CCOc1ccc2nc(NS(=O)(=O)c3ccc4c(c3)n(C)c(=O)n4C)sc2c1,-21% (inactive)
18,NC1=NC(=O)C(CC(=O)NCc2ccccc2)S1 (stereo not given),-10.3% (inactive)
19,CCOC(=O)C(Cc1c(F)cccc1Cl)c1ccnc2nc(N)nn12 (stereo not given),64.8% (active)
20,COC(=O)C1=C(C)N(CCc2ccc(OC)c(OC)c2)C(=O)/C1=C\N(C)C,-13.2% (inactive)
21,Cc1ccc(OC(=O)C(F)(F)F)c2c1NCCC2,11.5% (inactive)
22,O=C(CCN1CCN(c2ccccc2F)CC1)Nc1ccccc1F,-3.7% (inactive)
23,COc1cccc(NC(=O)N2CCCC2C(=O)Nc2ccc3c(c2)OCCO3)c1 (stereo not given),7% (inactive)
24,CCOC(=O)Cc1csc(NC(=O)NC2(C(F)(F)F)Oc3ccccc3O2)n1,21.4% (inactive)
25,CCOc1cc(N2CCOCC2)c(OCC)cc1NC(=O)c1ccc(C)cc1,27.3% (inactive)

# From PubChem BioAssay AID1220 (Sanford-Burnham Center for Chemical Genomics, 2008)
